Test results taken from the supplement of paper PMC12636033.
± gives the standard deviation of the averaged measurements. The full ranking holds about 33,000 sequences; the median of “E-score (rank enrichment, -0.5 to 0.5)” is about -0.0075, and the highest 2% start at about 0.23. Shown is part of a subset that was picked to be rich in the highest values.

Tested on: WT Max(13-93) synthetic (M65Nle)
Assay: PBM 8-mer E-score (E-score (rank enrichment, -0.5 to 0.5)); higher = stronger preferential binding
Procedure: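 Protein binding microarray (universal PBM chip covering all 10-mers in fixed probe flanks) with chemically synthesized human Max(13-93) bHLH-LZ analogs (not full-length Max) bearing noncanonical residues (hArg, Tha, Aib, Nle at 65) and aromatic Cys staples. Read-out per 8-mer (and its reverse complement): E-score (rank-based enrichment, -0.5 to 0.5) and Z-score of median probe intensity.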

Row | Sequence | PBM 8-mer E-score
1 | ACAGGAGA | 0.0713 ± 0.014
2 | TCGTGGAA | 0.163 ± 0.02
3 | CGCATGTA | 0.0311 ± 0.051
4 | CCGCTCGC | -0.0861 ± 0.086
5 | GCGTGGCC | 0.0675 ± 0.016
6 | AACGCAAA | -0.144 ± 0.021
7 | GAGCCGGC | -0.26 ± 0.041
8 | CGTACACC | 0.0276 ± 0.012
9 | ATGTGTAC | 0.184 ± 0.011
10 | AACGTAGT | -0.0406 ± 0.12
11 | TACAACAA | 0.245 ± 0.075
12 | ATAATGCA | 0.161 ± 0.072
13 | GCCAGATA | -0.00267 ± 0.056
14 | AGGTCTTG | -0.116 ± 0.084
15 | AAACGTGA | 0.146 ± 0.13
16 | CTAAGTTA | -0.011 ± 0.089
17 | CGATGTGA | -0.114 ± 0.17
18 | CCAGAATA | -0.0319 ± 0.024
19 | GTCTCACA | 0.0533 ± 0.04
20 | GGAAAGCA | -0.0514 ± 0.036
21 | AATCATTA | 0.223 ± 0.072
22 | AATAAAAG | 0.206 ± 0.037
23 | AATAAAAA | 0.256 ± 0.11
24 | CACATGAC | 0.317 ± 0.0056
25 | ATCATATC | 0.134 ± 0.044

Row | Sequence | PBM 8-mer E-score
26 | ATGCGCCA | 0.123 ± 0.11
27 | TAAACACA | 0.182 ± 0.021
28 | GTTTCCGA | 0.0231 ± 0.1
29 | ACCCTATC | -0.0509 ± 0.049
30 | CACGTGCC | 0.472 ± 0.0067
31 | GTACTAAA | 0.0526 ± 0.051
32 | ATGATAAG | 0.17 ± 0.054
33 | CAGCATGG | 0.331 ± 0.028
34 | ATAGACGG | 0.103 ± 0.018
35 | CGTTCTGC | -0.108 ± 0.038
36 | ATGGCTAG | 0.0642 ± 0.13
37 | GCCCCGTA | -0.0782 ± 0.17
38 | GCCAATCA | 0.0501 ± 0.062
39 | CCAGTGGG | -0.122 ± 0.16
40 | CACTTCTC | 0.0461 ± 0.0024
41 | ATGTAAAT | 0.224 ± 0.021
42 | AAGACACA | 0.0963 ± 0.021
43 | CCGTGTGC | -0.0611 ± 0.063
44 | CAAGATAC | 0.146 ± 0.047
45 | TAGGTAAA | -0.0909 ± 0.038
46 | AGTGTCAA | 0.122 ± 0.14
47 | CATTATCA | 0.242 ± 0.09
48 | AATGGGAA | 0.0482 ± 0.059
49 | CTGATGTA | 0.0268 ± 0.064
50 | CTTTGTTC | 0.0437 ± 0.024

Row | Sequence | PBM 8-mer E-score
51 | CGCATGCG | 0.277 ± 0.018
52 | TACACATA | 0.213 ± 0.083
53 | GTTTCCTA | 0.257 ± 0.11
54 | AACGCGTG | 0.222 ± 0.068
55 | AAAGAGAT | -0.0586 ± 0.1
56 | AAACCCAT | 0.236 ± 0.013
57 | GGATAAAA | 0.116 ± 0.12
58 | CATATGCC | 0.118 ± 0.036
59 | CCATATAA | 0.174 ± 0.02
60 | AAAATCAG | 0.104 ± 0.15
61 | ACCTTTTA | 0.027 ± 0.18
62 | ACCATATG | 0.221 ± 0.0037
63 | ACATGTAA | 0.317 ± 0.0085
64 | GAGAAAAC | -0.0792 ± 0.0078
65 | AACACATG | 0.368 ± 0.0069
66 | TAGAAATA | 0.251 ± 0.07
67 | ACCACGCG | 0.361 ± 0.016
68 | ATATATCC | 0.237 ± 0.064
69 | ATCAAACA | 0.238 ± 0.041
70 | ATGTCCAC | 0.113 ± 0.011
71 | ATACATGG | 0.134 ± 0.045
72 | TCCGGTCA | -0.19 ± 0.054
73 | CCCTATTC | 0.0618 ± 0.016
74 | GAACCAAC | 0.0313 ± 0.051
75 | GAATGTTA | 0.158 ± 0.079

Row | Sequence | PBM 8-mer E-score
76 | AAACTACT | 0.232 ± 0.034
77 | CAAATTAC | 0.177 ± 0.062
78 | ACATGCAT | 0.302 ± 0.039
79 | AGCACATC | 0.0162 ± 0.041
80 | ATGACAAT | 0.264 ± 0.018
81 | AAGTGAGT | 0.0792 ± 0.0081
82 | ATGGTCCA | -0.0964 ± 0.052
83 | GATGAATC | -0.0452 ± 0.013
84 | GCATGCAC | 0.277 ± 0.0097
85 | AACGTGAC | 0.205 ± 0.016
86 | CCGCGTAA | -0.0539 ± 0.056
87 | AAATTAAA | 0.198 ± 0.044
88 | AAGTTAAT | 0.234 ± 0.036
89 | CGCGCCCA | 0.0179 ± 0.03
90 | AATGAATG | 0.2671 ± 0.0011
91 | AGACGTGA | 0.103 ± 0.038
92 | ATCAGGTG | 0.0403 ± 0.029
93 | ACCATGTG | 0.442 ± 0.0045
94 | GAAAAATA | 0.198 ± 0.08
95 | GTCAGCTA | -0.148 ± 0.085
96 | CCGTTTCG | -0.0232 ± 0.051
97 | ACCATGCT | 0.277 ± 0.028
98 | GCGATGTA | -0.0179 ± 0.03
99 | ATGCCCGC | 0.00379 ± 0.056
100 | CCGTGGTA | -0.0399 ± 0.0038

Row | Sequence | PBM 8-mer E-score
101 | GCGTCGAA | 0.00213 ± 0.017
102 | AATGTGAA | 0.181 ± 0.089
103 | AAGTGTCA | 0.0618 ± 0.14
104 | GACCCCGC | -0.0133 ± 0.0045
105 | AAAGTATT | 0.118 ± 0.043
106 | ATAGACAA | 0.1094 ± 0.00018
107 | GAGCATAC | 0.00326 ± 0.079
108 | CCTCGCGA | -0.00258 ± 0.05
109 | ACAATGAT | 0.241 ± 0.024
110 | TCGGTTCA | -0.0182 ± 0.1
111 | ATGTGCAG | 0.0828 ± 0.0059
112 | TATGATCA | 0.0122 ± 0.2
113 | CCAATCAC | 0.158 ± 0.025
114 | CTTTATAA | 0.127 ± 0.026
115 | CTATTAAA | 0.173 ± 0.011
116 | CAAGGCTA | -0.0688 ± 0.18
117 | AACGTAAT | 0.248 ± 0.037
118 | CATTCATC | 0.048 ± 0.036
119 | CCGTCTGC | -0.0961 ± 0.0095
120 | AGATGTAG | 0.0391 ± 0.11
121 | GCGTGACC | 0.075 ± 0.14
122 | CAGTAACG | -0.0368 ± 0.021
123 | ATACGCTC | 0.0772 ± 0.0077
124 | ATAAATTG | 0.0667 ± 0.085
125 | ACATATAC | -0.00226 ± 0.03

Row | Sequence | PBM 8-mer E-score
126 | ATTAAGTG | 0.106 ± 0.19
127 | CTTACAAC | -0.0407 ± 0.16
128 | CACGCGTG | 0.349 ± 0.015
129 | ATATGTCA | 0.1 ± 0.073
130 | CCCTACGG | -0.21 ± 0.015
131 | AGGAGGTA | -0.168 ± 0.047
132 | CTGAGATA | -0.222 ± 0.091
133 | AAGCAGGC | -0.0736 ± 0.011
134 | GGATGCCC | -0.0856 ± 0.021
135 | CGATTAGC | -0.18 ± 0.11
136 | CTCCTAAC | 0.24 ± 0.12
137 | AAAATATC | 0.098 ± 0.12
138 | GTGTGTTA | 0.242 ± 0.099
139 | AACATGTG | 0.412 ± 0.017
140 | GTATGCAC | 0.1415 ± 0.00096
141 | ACAACGTG | 0.255 ± 0.089
142 | CACGTGCA | 0.4864 ± 0.0015
143 | CACGAGAA | 0.12 ± 0.075
144 | AACAAAAT | 0.301 ± 0.016
145 | CCCCTCCC | 0.239 ± 0.16
146 | TAATGGTA | 0.0384 ± 0.1
147 | AACATGTT | 0.137 ± 0.042
148 | CGCTAGTA | -0.0479 ± 0.0027
149 | AGGTGTGG | 0.0754 ± 0.09
150 | CGCCGTTC | -0.101 ± 0.024

Row | Sequence | PBM 8-mer E-score
151 | GCATGTAC | 0.197 ± 0.093
152 | AATGCAGG | 0.087 ± 0.07
153 | AATTTATA | 0.301 ± 0.057
154 | CGCTTAAG | -0.0549 ± 0.15
155 | CACCCTCC | 0.202 ± 0.054
156 | TATGCATA | 0.181 ± 0.037
157 | CATACACG | 0.238 ± 0.086
158 | CGGCAACA | -0.15 ± 0.01
159 | AGTCTGGC | -0.226 ± 0.12
160 | AATACCAA | 0.0858 ± 0.08
161 | CAATGCGC | 0.0235 ± 0.012
162 | CATGTTGA | 0.256 ± 0.1
163 | ATCGTCTC | -0.00218 ± 0.023
164 | ATATTAAC | 0.218 ± 0.013
165 | CATGACAA | 0.196 ± 0.036
166 | CTATTTTA | 0.0787 ± 0.12
167 | GCATGCGC | 0.251 ± 0.056
168 | AATTATGT | 0.178 ± 0.038
169 | CAGTGCGA | -0.0198 ± 0.16
170 | GGACATCC | -0.188 ± 0.068
171 | AAGGCTCC | -0.199 ± 0.056
172 | AATTAGTC | -0.027 ± 0.071
